In the library only some 4.3% were active in any assay of this set; here they are far more common.
SMARCA2 activ: SMARCA2 (BRM) function activators, primary screen, cell-based, luminescence, high throughput | MG213 cells, MMTV-luciferase reporter, dexamethasone, overnight | activation, % at 9.1 µM | hit rate 1% among 370,000; in the data active means activation above about 7.8%;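 further: 0% = vehicle wells and 100% = reference activator wells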
MITF TRPM1 HTS: activators of MITF-driven TRPM1 promoter reporter, primary screen, cell-based, SK-MEL-5, luciferase, single point | SK-MEL-5 TRPM1-promoter luciferase, 24 h; % of positive control, neutral wells = 0 | activation, % at 12.5 µM | hit rate 0.75% among 300,000 | AID 588334, 2011;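 active means mean activation of at least 80% with every replicate also reaching 80%; inconclusive means mean reaches 80% but some replicate falls short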;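 further: 0% = neutral control wells and 100% = parthenolide positive control wells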
esBAF inh: Bmi1 luciferase reporter increase in mESCs, primary screen, esBAF inhibitor project, mouse ES cells, Bmi1 luciferase knock-in, single point. 24 h; 100% = twice the neutral-well signal. AID 602393, 2012. hit rate 2% among 350,000. reporter increase, % at 12.5 µM; in the data active means activation above about 40%; inconclusive means no clear call, values can overlap the other calls;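 further: 0% = median of the plate's neutral control wells and 100% = double that signal; a rise in the Bmi1 reporter signal indicates esBAF inhibition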
HSF1 inh: HSF1 inhibitors in luciferase reporter cells, primary screen, cell-based, NIH3T3, luminescence | NIH3T3-HGL HSE-luciferase, MG132-induced, luminescence 8 h; hits give low values | activity change, negative = inhibition, % at 7.5 µM (by protocol) | hit rate 0.77% among 300,000;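 active means more than half of replicate wells show activity change below -50%, luminescence cut by over half; inconclusive means some wells, but at most half, below -50%; inactive means no replicate well below -50%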;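 further: luciferase reports HSF-1 transcriptional activity via heat shock element; 0% = median of DMSO wells and -100% = zero luminescence signal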
HSF1 activator: HSF-1 activators, primary screen, NIH3T3-HGL cells, MG132 stress, luminescence, single point; NIH3T3-HGL HSF-1 luciferase reporter, 8 h; 100% = twice DMSO control signal; activation, % at 9 µM; hit rate 1.7% among 300,000;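 active means mean replicate activation of at least 50% with a set share of replicates each reaching 50%; inconclusive means only one of those two conditions met; inactive means mean below 50% and too few replicates reaching it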;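 further: 0% = median of the neutral control wells and 100% = twice that signal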
Wnt act: Wnt/beta-catenin pathway activators, primary screen, cell-based, plate reader, single point; Wnt/beta-catenin reporter cell assay, activator; activation, % at 9.35 µM; hit rate 1.2% among 300,000; AID 743398, 2014; in the data active means activation above about 30%, passing the limit was not always enough; inconclusive means no clear call, values can overlap the other calls;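 further: 0% = neutral control wells and 100% = positive control wells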
SMARCA2 act conf: SMARCA2 (BRM) function activators, confirmation, cell-based, luminescence, triplicate. shares compounds with SMARCA2 activ. MG213 cells, MMTV-luciferase with dexamethasone, overnight; MG213 cells expressing E1A, Rb sequestered; DMSO wells 0%, reference activator 100%. activation, % at 9.1 µM. hit rate 30% among 3,500;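 active means activation above its plate's cutoff, the mean activation of tested wells plus 3 SD, cut at about 7.9% in these data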
GAL4-VP16 Luc: GAL4-VP16 luciferase reporter activation, counter-screen for SMARCA2 (BRM) activator project, cell-based, pG5luc, luminescence, high throughput | activation, % at 9.1 µM | AID 686939, 2013 | shares compounds with SMARCA2 activ | HEK293 GAL4-VP16 pG5luc reporter; scaled: DMSO wells 0%, SAHA wells 100% | hit rate 41% among 3,500;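 active means activation above the solvent-only control well mean plus 3 SD, averaged across control plates, cut at about 5.2% in these data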
* = called active by the depositor; ? = inconclusive; nt = no result given.

SMILES	SMARCA2 activ	MITF TRPM1 HTS	esBAF inh	HSF1 inh	HSF1 activator	Wnt act	SMARCA2 act conf	GAL4-VP16 Luc
Cc1ccc2cc(/C=N/NC(=O)c3ccccc3[N+](=O)[O-])c(Cl)nc2c1	-3	4	2	6	-10	-2	nt	nt
COc1ccc(-c2cc(CNc3nc(NC(C)C)nc4cc(-c5ccccc5)sc34)on2)cc1	12*	nt	-83	nt	nt	-2	3	4
CSc1nc(SCC(=O)NC(c2ccccc2)c2ccccc2)c2c3c(sc2n1)CN(C)CC3	12*	-26	-3	-9	-6	nt	-4	0
Cn1c2ccc(Cl)cc2c2nc3ccccc3nc21	9.4*	0	13	3	13	2	11*	3
O=C(O)C[C@H]1C[C@@H]2c3cc(NC(=O)Nc4ccc(F)cc4)ccc3O[C@@H]2[C@H](CO)O1	nt	nt	2	nt	nt	nt	nt	nt
C[C@@H]1CN([C@H](C)CO)C(=O)c2cc(C#CC3CCCC3)cnc2O[C@@H]1CN(C)C(=O)Nc1ccccc1	nt	nt	-2	nt	nt	nt	nt	nt
C[C@@H]1CN([C@H](C)CO)C(=O)Cc2cc(NC(=O)Cn3cnnn3)ccc2O[C@H]1CN(C)C(=O)Nc1cccc2ccccc12	nt	nt	-1	nt	nt	nt	nt	nt
COc1ccc(C(Nc2cc(C)ccn2)c2ccc3ccc(C)nc3c2O)cc1 (stereo unspecified)	10*	-15	2	-43	-60	0	-4	0
O=C(COc1ccc(Br)cc1Br)NNC(=O)c1cccs1	10*	56	34	10	16	7	7	8.8*
O=C(Nc1ccc(CN2CCOCC2)cc1)c1ccc(Cl)cc1Cl	-4	15	11	2	20	1	nt	nt
COC(=O)c1nc2cc3c(cc2c(C)c1C(=O)OC)OCO3	1	nt	6	3	-4	nt	nt	nt
CC(C)NC(=O)N[C@H]1CC[C@H](CCNC(=O)C2CCCC2)O[C@@H]1CO	nt	nt	-2	nt	nt	nt	nt	nt
Cc1ccccc1C(=O)N1CCN(c2ccc(NC(=O)c3ccc([N+](=O)[O-])o3)cc2)CC1	13*	-81	-54	61	86*	-4	-4	3
CCN(CC)Cc1c(O)ccc2c(=O)c(-c3ccc4c(c3)OCCO4)coc12	-2	6	4	3	-6	nt	nt	nt
CCOc1ccc2nc(SCC(=O)c3ccc(Cl)s3)sc2c1	1	3	nt	11	9	nt	nt	nt
C/C=C/c1ccc([C@@H]2[C@@H](CO)N(C(=O)NCCC)[C@H]2CNC(=O)C2CCC2)cc1	nt	nt	-2	nt	nt	nt	nt	nt
Cn1cc(S(=O)(=O)CC(=O)Nc2ccc3c(c2)OCCO3)c2ccccc21	5	-1	5	-8	1	-2	nt	nt
Brc1ccccc1OCCCCCN1CCOCC1	10*	21	nt	0	15	0	1	5
CCOC(=O)/C(C#N)=C/c1c[nH]c2ccccc12	11*	6	nt	38	38	nt	5	4
Cc1cc2cc(OCc3ccccc3)ccc2n1C	13*	nt	23	-7	-4	22	4	8.1*
Cc1nc2nc(-c3cccs3)cn2nc1C	10*	nt	nt	15	13	47*	11*	13*
O=C(C[C@@H]1CC[C@H]2[C@@H](COC[C@@H](O)CN2Cc2nccs2)O1)NCc1ccccc1	nt	nt	-2	nt	nt	nt	nt	nt
O=C(COC(=O)c1ccccc1NCCO)Nc1ccc(S(=O)(=O)NC2=NCCCCC2)cc1	11*	-4	0	nt	nt	3	0	1
COc1cccc(C(=O)Nc2nc(-c3ccncc3)cs2)c1	-1	3	nt	-1	3	nt	nt	nt
COC(=O)[C@@H]1[C@@H](CO)[C@@H]2Cn3c(ccc(C4=CCCCC4)c3=O)[C@@H]2N1Cc1ccc2c(c1)OCO2	nt	nt	4	nt	nt	nt	nt	nt
SMILES	SMARCA2 activ	MITF TRPM1 HTS	esBAF inh	HSF1 inh	HSF1 activator	Wnt act	SMARCA2 act conf	GAL4-VP16 Luc
O=C(Nc1ccc(-c2nc3cc(Cl)ccc3c(=O)o2)cc1)c1ccco1	2	3	nt	4	-3	-6	nt	nt
CCNS(=O)(=O)c1ccc(OCCNS(C)(=O)=O)cc1	8.1*	7	-1	-9	2	-1	0	0
NC(=O)c1ccccc1N/C=C/C(=O)c1ccccc1	8.0*	nt	-13	32	43	48*	11*	9.8*
O=C(N/N=C/c1cccs1)c1ccccn1	10*	42	nt	11	5	16	9.6*	8.9*
CC(C)C[C@H]1CN([C@@H](Cc2ccc(O)cc2)CN2CCCC2CN2C(=S)NC[C@@H]2Cc2ccccc2)C(=S)N1CC1CCCCC1 (stereo partly specified)	8.0*	nt	nt	nt	nt	-4	-3	-1
C[C@@H]1CCCCO[C@@H](CN(C)C(=O)Cc2ccccc2)[C@H](C)CN([C@@H](C)CO)C(=O)c2cc(NC(=O)c3ccncc3)ccc2O1	nt	nt	4	nt	nt	nt	nt	nt
C[C@H](CO)N1C[C@H](C)[C@@H](CN(C)Cc2cccnc2)Oc2ncc(C#Cc3cccnc3)cc2C1=O	nt	nt	-4	nt	nt	nt	nt	nt
CCOC(=O)c1cccc(NC(=O)c2cncc(Br)c2)c1	9.0*	50	nt	11	2	22	5	3
CCOC(=O)CCSc1nc(C)c2cc(OC)ccc2n1	10*	71	10	5	29	nt	9.0*	11*
N#C/C(=N/Nc1ccccc1F)C(=N)N1CCOCC1	9.4*	7	9	-3	5	13	11*	3
CCOc1cc(C(=O)NC(=S)Nc2nc(C)cc(C)n2)cc(OCC)c1OCC	5	-3	-3	-16	-7	-2	nt	nt
CC(=O)NCCC(=O)Nc1nc2ccc(Oc3ccccc3)cc2s1	11*	109*	22	7	20	24	4	8.7*
CCN1CCN(c2ccc(NC(=O)c3cc4ccccc4cc3OC)cc2C)CC1	12*	24	8	nt	nt	27	8.1*	13*
O=C(N/N=C/c1ccc(OC(=O)c2ccccc2Cl)cc1)c1cc(O)cc(O)c1	0	8	6	-4	-15	-6	nt	nt
CNC[C@@H]1OCCCC[C@@H](C)Oc2ccc(NC(=O)c3ccccc3)cc2C(=O)N([C@@H](C)CO)C[C@H]1C	nt	nt	-2	nt	nt	nt	nt	nt
CC(=O)N1CCN(C(=O)c2ccc(-c3cccc(C(F)(F)F)c3)o2)CC1	1	12	-1	1	-6	-2	nt	nt
